For eight molecules, growth results are on record in PubChem BioAssay (NCI).

Test systems include DU-145 prostate; K-562 leukemia; MALME-3M melanoma; MDA-MB-231 breast; RXF 393 renal; SF-268 CNS; SF-295 CNS; SF-539 CNS; UACC-257 melanoma; M14 melanoma; HCT-15 colon; HT29 colon; SNB-75 CNS; SNB-19 CNS; U251 CNS; PC-3 prostate; SK-MEL-5 melanoma; UACC-62 melanoma; LOX IMVI melanoma; SK-MEL-28 melanoma.
Holding throughout (assay): NCI-60 one-dose screen, 48 h (100 = growth as untreated, 0 = no growth, -100 = all killed)
Holding throughout (conditions): 10 µM unless noted

Compounds without any hit were thinned out: in the full panel of roughly 83,000, 20% have a hit.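 Assay: single dose, 48 h. Readout: percent growth (0 = no net growth; negative = cell death). Active: <10.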 A number with no mark means an inactive call. Active and inactive are the calls of the source.

For `COc1ccccc1NC(=O)OCC12COCN1COC2`, the growth with DU-145 prostate is 112%; in the assay with K-562 leukemia, 104%; in the assay with MALME-3M melanoma, 103%; in the assay on MDA-MB-231 breast it was 102%; with RXF 393 renal, 108%; with SF-268 CNS, 106%. Also, the growth is 103% in the assay on SF-295 CNS; 103% in the assay with SF-539 CNS; 89.9% in the assay on UACC-257 melanoma; 104% in the assay with M14 melanoma; 97.2% with HCT-15 colon; 109% in the assay with HT29 colon. Further, the growth in the assay on SNB-75 CNS was 97.6%; in the assay on SNB-19 CNS it was 94.4%; with U251 CNS, 91.1%; in the assay with PC-3 prostate it was 101%; in the assay on SK-MEL-5 melanoma, 99.5%; in the assay on UACC-62 melanoma, 99.7%. In addition, the growth in the assay on LOX IMVI melanoma is 107%; in the assay with SK-MEL-28 melanoma, 108%.
In the case of `c1ccc(-c2[nH]c3ccccc3c2-c2ccccc2)cc1`, the growth is 99.7% in the assay on DU-145 prostate; 83.4% with K-562 leukemia; 93.9% with MALME-3M melanoma; 84.7% in the assay on MDA-MB-231 breast; 149% in the assay with RXF 393 renal; 106% in the assay with SF-268 CNS. Besides, the growth was 87.9% with SF-295 CNS; 84.6% with SF-539 CNS; 101% in the assay with UACC-257 melanoma; 89.5% in the assay on M14 melanoma; 79.6% in the assay on HCT-15 colon; 88.4% in the assay on HT29 colon. In addition, the growth in the assay on SNB-75 CNS is 84.7%; with SNB-19 CNS, 97.5%; in the assay with U251 CNS it was 87.8%; with PC-3 prostate it was 79.4%; in the assay with SK-MEL-5 melanoma, 104%; in the assay on UACC-62 melanoma, 75.8%. Moreover, the growth with LOX IMVI melanoma is 79.8%; in the assay on SK-MEL-28 melanoma, 119%.
For `c1ccc2c(c1)cnc1ccccc12`, the growth in the assay with DU-145 prostate is 111%; with K-562 leukemia it was 97.2%; in the assay on MALME-3M melanoma, 127%; in the assay on MDA-MB-231 breast, 108%; in the assay with RXF 393 renal, 88.5%; in the assay with SF-268 CNS, 97.4%. The growth in the assay on SF-295 CNS is 113%; in the assay on SF-539 CNS it was 101%; with UACC-257 melanoma it was 103%; with M14 melanoma, 99.6%; in the assay with HCT-15 colon, 98.4%; with HT29 colon, 94.6%. The growth in the assay with SNB-75 CNS is 93.6%; with SNB-19 CNS, 99.2%; in the assay on U251 CNS it was 109%; in the assay with PC-3 prostate, 102%; in the assay on SK-MEL-5 melanoma, 98.5%; in the assay on UACC-62 melanoma, 98.9%. Moreover, the values for the growth in the assay on LOX IMVI melanoma and with SK-MEL-28 melanoma were 104% and 118%, respectively.
`COc1ccc(/C=C(/C(=O)N2CCN(c3ccccc3)CC2)c2cc(OC)c(OC)c(OC)c2)cc1N`: the growth was 15.2% with DU-145 prostate; 6.11% (active) in the assay with K-562 leukemia; 66.3% with MALME-3M melanoma; 22.1% in the assay with MDA-MB-231 breast; -1.82% (active) with RXF 393 renal; 46.6% with SF-268 CNS. The growth with SF-295 CNS was 7.2% (active); in the assay on SF-539 CNS, -17.4% (active); in the assay with UACC-257 melanoma it was 69.2%; in the assay with M14 melanoma, 1.47% (active); in the assay on HCT-15 colon, 14.6%; in the assay with HT29 colon, 7.35% (active). In addition, the growth in the assay with SNB-75 CNS is 53.3%; with SNB-19 CNS, 24.5%; in the assay with U251 CNS it was 14.5%; in the assay with PC-3 prostate, 26.7%; in the assay with SK-MEL-5 melanoma it was 7.37% (active); in the assay on UACC-62 melanoma, 27.9%. For the same molecule, the growth with LOX IMVI melanoma is 27.2%; in the assay on SK-MEL-28 melanoma, 64%.
As for `O=C(/C=C/c1cn(-c2ccccc2)nc1-c1cccc(Nc2ccnc3cc(Cl)ccc23)c1)c1ccc2c(c1)OCO2`, the growth with DU-145 prostate was 76.8%; in the assay on K-562 leukemia, 66.8%; in the assay on MALME-3M melanoma, 38%; with MDA-MB-231 breast, 72.7%; with RXF 393 renal, 95.2%; with SF-268 CNS, 89.7%. The growth with SF-295 CNS is 115%; with SF-539 CNS, 95.7%; in the assay on UACC-257 melanoma, 95%; in the assay with M14 melanoma, 111%; with HCT-15 colon, 91.9%; in the assay with HT29 colon, 114%. Besides, the growth with SNB-75 CNS was 101%; in the assay on SNB-19 CNS, 104%; in the assay on U251 CNS, 89.1%; in the assay with PC-3 prostate, 96.6%; with SK-MEL-5 melanoma, 85.3%; in the assay on UACC-62 melanoma, 104%. Moreover, the results for the growth in the assay on LOX IMVI melanoma and with SK-MEL-28 melanoma were 94.1% and 82.7%, respectively.
As to `COc1ccc(C2=Nn3c(nnc3-c3ccc(Cl)cc3N)SC2)cc1`, the growth was 117% in the assay on DU-145 prostate; 102% with K-562 leukemia; 104% in the assay on MALME-3M melanoma; 85.7% with MDA-MB-231 breast; 104% in the assay on RXF 393 renal; 106% in the assay with SF-268 CNS. Moreover, the growth in the assay with SF-295 CNS was 94.3%; in the assay on SF-539 CNS, 102%; with UACC-257 melanoma it was 95%; in the assay with M14 melanoma it was 107%; with HCT-15 colon, 96.1%; with HT29 colon it was 110%. In addition, the growth is 85.4% in the assay with SNB-75 CNS; 101% in the assay with SNB-19 CNS; 92.5% in the assay with U251 CNS; 95.1% in the assay on PC-3 prostate; 97.8% in the assay on SK-MEL-5 melanoma; 86.6% in the assay with UACC-62 melanoma. Besides, the results for the growth with LOX IMVI melanoma and in the assay on SK-MEL-28 melanoma were 89.7% and 97.8%, respectively.
`Cc1ccc2oc(=O)cc(-c3nc4ccc([N+](=O)[O-])cc4[nH]3)c2c1`: the growth in the assay on DU-145 prostate is 76.4%; in the assay on K-562 leukemia, 48.7%; with MALME-3M melanoma, 62.9%; in the assay on MDA-MB-231 breast, 64.2%; with RXF 393 renal, 46.7%; with SF-268 CNS, 62.1%. Also, the growth was 49.3% with SF-295 CNS; 54% in the assay on SF-539 CNS; 62.2% in the assay with UACC-257 melanoma; 64.4% with M14 melanoma; 59.4% in the assay on HCT-15 colon; 70.9% with HT29 colon. Besides, the growth in the assay on SNB-75 CNS was 70.1%; with SNB-19 CNS, 61.4%; in the assay with U251 CNS, 41.9%; in the assay on PC-3 prostate, 48.9%; with SK-MEL-5 melanoma it was 28.9%; with UACC-62 melanoma, 39.5%. Also, the results for the growth with LOX IMVI melanoma and with SK-MEL-28 melanoma were 67.7% and 63.7%, respectively.
Regarding `O=C(N=Nc1c(Cl)c(O)c2ccccc2c1O)C(=O)Nc1cccc(C(F)(F)F)c1`, the growth in the assay on DU-145 prostate was -38.7% (active); in the assay with K-562 leukemia, 57.6%; in the assay on MALME-3M melanoma, 10.7%; with MDA-MB-231 breast, 56.6%; with RXF 393 renal, 81.5%; in the assay on SF-268 CNS it was 68.2%. Moreover, the growth with SF-295 CNS was 41.1%; with SF-539 CNS, 102%; in the assay with UACC-257 melanoma it was 100%; with M14 melanoma, 32.8%; in the assay with HCT-15 colon, 68.9%; with HT29 colon, 73.6%. Moreover, the growth with SNB-75 CNS was 31.3%; in the assay on SNB-19 CNS, 92.6%; in the assay on U251 CNS it was 74.6%; in the assay with PC-3 prostate, 58.2%; in the assay with SK-MEL-5 melanoma, 72.4%; in the assay on UACC-62 melanoma, 83.2%. Moreover, the growth in the assay with LOX IMVI melanoma was 14.7%; in the assay on SK-MEL-28 melanoma it was 101%.
